Measurements reported in PubChem BioAssay (EPA / NIEHS).
Several values for one entry are separate records, joined by “and”; a condition that tells them apart may be missing. Equal values may be shown once. Results filed as inconclusive are left out. Activity calls are given as the source filed them. The calls were made as follows, unless noted: active = hit-call score of the fitted dose curve at least 0.9, where 1 is the maximum; inactive = score below 0.9.

How the values were obtained:
[1] = target: Hepatocyte nuclear factor 6 (Homo sapiens) (UniProt Q9UBC0); experiment: ATG_HNF6_CIS: Attagene CIS-FACTORIAL HepG2 Assay for human Hepatocyte Nuclear Factor 6 (HNF6) (AID 2282952); conditions: HepG2 Attagene cis-factorial HNF6 reporter transcription; actives raise or lower the signal
Chain of Hepatocyte nuclear factor 6 (Homo sapiens) (Q9UBC0 whole entry, looked up): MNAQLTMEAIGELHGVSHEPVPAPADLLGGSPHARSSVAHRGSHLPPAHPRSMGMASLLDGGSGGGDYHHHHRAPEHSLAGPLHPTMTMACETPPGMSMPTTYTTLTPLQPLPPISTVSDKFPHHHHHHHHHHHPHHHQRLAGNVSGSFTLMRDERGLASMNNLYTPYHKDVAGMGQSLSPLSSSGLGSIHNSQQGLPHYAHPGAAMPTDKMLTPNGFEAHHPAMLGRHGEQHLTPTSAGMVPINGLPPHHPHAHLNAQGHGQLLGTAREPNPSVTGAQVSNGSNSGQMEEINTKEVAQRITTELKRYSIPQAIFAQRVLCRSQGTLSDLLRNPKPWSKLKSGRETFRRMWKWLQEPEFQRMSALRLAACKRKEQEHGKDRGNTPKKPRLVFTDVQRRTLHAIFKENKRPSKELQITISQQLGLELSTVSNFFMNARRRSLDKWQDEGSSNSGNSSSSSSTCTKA
Method in brief: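 Cells are HepG2 carrying transiently transfected cis-promoter reporter units. Treatment lasts 24 h, after which reporter transcripts are reverse-transcribed, amplified, FAM-labelled and sized by capillary electrophoresis. DMSO serves as baseline.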

[2] = ATG_RORE_CIS: Attagene CIS-FACTORIAL HepG2 Assay for human RAR-related Orphan Receptor Element (RORE) (AID 2282959); conditions: HepG2 Attagene cis-factorial RORE reporter, mRNA; actives raise or lower the signal
Method in brief: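 Multiplexed reporter assay measuring mRNA induction from a cis promoter element in transiently transfected HepG2 cells after 24 h treatment. Detection via RT-PCR and capillary electrophoresis fluorescence; DMSO serves as baseline.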

[3] = target: Glucocorticoid receptor (Homo sapiens) (UniProt P04150); experiment: ATG_GR_TRANS: Attagene TRANS-FACTORIAL HepG2 Assay for human Glucocorticoid Receptor (GR) (AID 2282978; active = hit-call score of the fitted dose curve at least 0.9, where 1 is the maximum;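 also: activators score as hits since higher reporter transcript over DMSO is fitted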); conditions: HepG2 Attagene TRANS GR reporter, mRNA transcription
Chain of Glucocorticoid receptor (Homo sapiens) (P04150 whole entry, looked up): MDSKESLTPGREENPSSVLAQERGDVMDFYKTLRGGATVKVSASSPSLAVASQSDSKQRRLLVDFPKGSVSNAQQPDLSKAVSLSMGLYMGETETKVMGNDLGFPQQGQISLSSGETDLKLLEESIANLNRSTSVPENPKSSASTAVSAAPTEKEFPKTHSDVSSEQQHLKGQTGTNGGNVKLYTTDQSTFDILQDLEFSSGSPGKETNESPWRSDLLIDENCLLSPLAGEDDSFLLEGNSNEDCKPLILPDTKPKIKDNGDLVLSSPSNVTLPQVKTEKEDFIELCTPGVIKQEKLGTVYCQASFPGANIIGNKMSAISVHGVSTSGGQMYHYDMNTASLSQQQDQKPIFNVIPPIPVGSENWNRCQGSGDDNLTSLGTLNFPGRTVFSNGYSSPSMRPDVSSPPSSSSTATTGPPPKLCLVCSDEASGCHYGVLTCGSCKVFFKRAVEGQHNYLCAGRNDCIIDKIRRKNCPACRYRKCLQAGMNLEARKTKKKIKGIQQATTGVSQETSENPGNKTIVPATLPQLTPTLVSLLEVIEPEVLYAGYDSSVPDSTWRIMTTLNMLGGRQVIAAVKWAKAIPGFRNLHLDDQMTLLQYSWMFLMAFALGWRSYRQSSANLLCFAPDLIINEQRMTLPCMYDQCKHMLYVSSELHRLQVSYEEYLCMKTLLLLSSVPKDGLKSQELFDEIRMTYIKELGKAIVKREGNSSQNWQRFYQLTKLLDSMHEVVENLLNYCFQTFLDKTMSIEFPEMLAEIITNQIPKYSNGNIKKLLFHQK
Method in brief: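 Multiplexed TRANS reporter system, HepG2; 24 h exposure; RNA → oligo(dT) RT → reporter-specific PCR → 6-FAM primer extension → HpaI cut → CE fluorescence. Gain-of-signal vs DMSO.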

[4] = target: Nuclear respiratory factor 1 (Homo sapiens) (UniProt Q16656); experiment: ATG_NRF1_CIS: Attagene CIS-FACTORIAL HepG2 Assay for human Nuclear Respiratory Factor 1 (NRF1) Orphan Gene (AID 2282987); conditions: HepG2 NRF1 cis-element reporter, Attagene multiplex; actives raise or lower the signal
Chain of Nuclear respiratory factor 1 (Homo sapiens) (Q16656 whole entry, looked up): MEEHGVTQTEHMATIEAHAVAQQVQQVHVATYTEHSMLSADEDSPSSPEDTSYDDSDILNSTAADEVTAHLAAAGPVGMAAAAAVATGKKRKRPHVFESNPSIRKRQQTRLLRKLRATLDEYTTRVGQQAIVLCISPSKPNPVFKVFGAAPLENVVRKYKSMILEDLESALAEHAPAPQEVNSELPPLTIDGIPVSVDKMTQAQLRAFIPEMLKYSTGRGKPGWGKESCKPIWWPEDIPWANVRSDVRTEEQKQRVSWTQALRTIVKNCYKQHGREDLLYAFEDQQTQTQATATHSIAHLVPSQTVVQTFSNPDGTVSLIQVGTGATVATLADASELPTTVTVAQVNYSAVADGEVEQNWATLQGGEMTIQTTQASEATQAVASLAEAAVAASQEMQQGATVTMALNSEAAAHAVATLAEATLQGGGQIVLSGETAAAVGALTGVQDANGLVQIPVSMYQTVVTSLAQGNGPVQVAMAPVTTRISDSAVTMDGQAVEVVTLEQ
Method in brief: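 Human hepatoma HepG2 cells carrying transfected promoter-regulated reporter units were incubated with test chemicals for 24 h. Reporter transcripts were measured by RT-PCR plus capillary electrophoresis, and endpoints derived by bidirectional fitting with DMSO as baseline.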

[5] = target: Cellular tumor antigen p53 (Homo sapiens) (UniProt P04637); experiment: ATG_p53_CIS: Attagene CIS-FACTORIAL HepG2 Assay for human p53 Transcription Factor (AID 2282994); conditions: HepG2 p53 cis-element reporter, Attagene mRNA; actives raise or lower the signal
Chain of Cellular tumor antigen p53 (Homo sapiens) (P04637 whole entry, looked up): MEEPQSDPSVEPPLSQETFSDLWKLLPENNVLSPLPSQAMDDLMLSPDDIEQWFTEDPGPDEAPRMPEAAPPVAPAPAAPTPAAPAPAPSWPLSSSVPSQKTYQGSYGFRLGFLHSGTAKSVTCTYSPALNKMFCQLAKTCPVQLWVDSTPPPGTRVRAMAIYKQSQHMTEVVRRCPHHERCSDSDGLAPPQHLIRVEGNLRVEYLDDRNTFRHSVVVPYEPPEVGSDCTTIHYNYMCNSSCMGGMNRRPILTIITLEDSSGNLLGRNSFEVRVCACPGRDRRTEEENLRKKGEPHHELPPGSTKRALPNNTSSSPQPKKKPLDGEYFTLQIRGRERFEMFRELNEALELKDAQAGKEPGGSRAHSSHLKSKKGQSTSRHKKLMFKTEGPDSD
Method in brief: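 Multiplexed reporter mRNA assay in human HepG2 liver cells; cis-regulated units report endogenous factor activity. Values come from bidirectional curve fitting against DMSO negative control after 24 h treatment.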

[6] = BSK_3C_uPAR: BioMAP Diversity Plus: 3C Assay for Urokinase-type plasminogen activator receptor (uPAR) Biomarker Activity (AID 2282998); conditions: BioMAP 3C HUVEC, uPAR biomarker ELISA; actives raise or lower the signal
Method in brief: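 Dose primary human umbilical vein endothelial cells, incubate 24 h, measure cell-surface uPAR by ELISA, then fit the signal in both directions against the DMSO negative control.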

[7] = BSK_3C_VCAM1: BioMAP Diversity Plus: 3C Assay for Vascular cell adhesion molecule 1 (VCAM1) Biomarker Activity (AID 2282999); conditions: BioMAP 3C HUVEC, VCAM1 ELISA, cytokine-stimulated; actives raise or lower the signal
Method in brief: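 Human umbilical vein endothelial cells were dosed with compound for 24 h, after which cell-surface VCAM-1 was quantified by ELISA. Bidirectional curve fitting used DMSO as negative control and activity baseline.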

[8] = BSK_4H_Eotaxin3: BioMAP Diversity Plus: 4H Assay for Eotaxin 3 Biomarker Activity (AID 2283000); conditions: primary human endothelial cells (HUVEC); actives raise or lower the signal
Method in brief: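 ELISA quantitation of CCL26 (Eotaxin-3) protein from chemically dosed human vascular endothelial cells at 24 h; increases and decreases both scored relative to DMSO-treated baseline.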

[9] = BSK_3C_Proliferation: Cell Proliferation Assessment in the BioMAP Diversity Plus: 3C Assay (AID 2283006); conditions: primary human endothelial cells (HUVEC);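 as to AC50: potency may reflect either rise or fall in cell number versus DMSO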
Method in brief: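 Proliferation of human vascular endothelial primary cells after 48 h dosing, quantified as SRB-stained protein at 560 nm relative to DMSO.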

[10] = read-out: Monocyte Chemoattractant Protein-1 (MCP1), CCL2 (gene 6347); experiment: BSK_4H_MCP1: BioMAP Diversity Plus: 4H Assay for Monocyte Chemoattractant Protein-1 (MCP1) Biomarker Activity (AID 2283018); conditions: primary human endothelial cells (HUVEC); actives raise or lower the signal
Method in brief: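 Readout: MCP-1 ELISA on compound-treated HUVEC, sampled 24 h post-dosing. Baseline and negative control DMSO; bidirectional fit. Overt toxicity checked alongside by sulforhodamine B protein staining at time of biomarker measurement.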

[11] = read-out: Monokine induced gamma interferon (MIG), CXCL9 (gene 4283); experiment: BSK_3C_MIG: BioMAP Diversity Plus: 3C Assay for Monokine induced gamma interferon (MIG) Biomarker Activity (AID 2283021); conditions: primary human endothelial cells (HUVEC); actives raise or lower the signal
Method in brief: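 After 24 h of treatment, human umbilical vein endothelial cultures (3C system) had their MIG biomarker level determined by ELISA, with DMSO serving as negative control.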

[12] = BSK_3C_SRB: Viability Assessment in the BioMAP Diversity Plus: 3C Assay (AID 2283023); conditions: primary human endothelial cells (HUVEC);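 also: fitted both ways against DMSO so a hit may be signal rise or drop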
Method in brief: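 Overt cytotoxicity is gauged in parallel confluent HUVEC cultures by SRB total-protein staining at the time of biomarker measurement, 24 h after dosing. Gain or loss of signal is fitted versus DMSO.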

[13] = BSK_BE3C_SRB: Viability Assessment in the BioMAP Diversity Plus: BE3C Assay (AID 2283028); conditions: primary human bronchial epithelial cells
Method in brief: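 SRB total-protein staining (0.1%, after TCA fixation) of chemically dosed human bronchial epithelial primary cells at 24 h; DMSO serves as the negative control for bidirectional curve fitting.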

[14] = read-out: Monokine induced gamma interferon (MIG), CXCL9 (gene 4283); experiment: BSK_BE3C_MIG: BioMAP Diversity Plus: BE3C Assay for Monokine induced gamma interferon (MIG) Biomarker Activity (AID 2283035); conditions: primary human bronchial epithelial cells; actives raise or lower the signal;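 also: MIG protein measured by ELISA in BE3C cultures after 24 h of dosing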
Method in brief: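 ELISA read-out of MIG in human lung bronchial epithelial primary cultures, 24 h post-dosing. Bidirectional curve fit vs DMSO baseline.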

[15] = read-out: Urokinase-type plasminogen activator receptor (uPAR), PLAUR (gene 5329); experiment: BSK_BE3C_uPAR: BioMAP Diversity Plus: BE3C Assay for Urokinase-type plasminogen activator receptor (uPAR) Biomarker Activity (AID 2283039); conditions: primary human bronchial epithelial cells; actives raise or lower the signal;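 also: uPAR protein level measured by ELISA on the cells; cells exposed to compound for one day before measurement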
Method in brief: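 A uPAR ELISA serves as the readout, taken 24 h after treating primary human bronchial epithelial cells. Responses in either direction are fitted against DMSO, which defines baseline activity.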

[16] = read-out: Tissue plasminogen activator (tPA), PLAT (gene 5327); experiment: BSK_BE3C_tPA: BioMAP Diversity Plus: BE3C Assay for Tissue plasminogen activator (tPA) Biomarker Activity (AID 2283041); conditions: primary human bronchial epithelial cells; actives raise or lower the signal;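 also: tPA level quantified by ELISA one day after compound addition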
Method in brief: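 Bidirectional curve fitting relative to DMSO defined activity, with tPA detected by ELISA in chemically treated human bronchial epithelial primary cells at 24 hours.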

[17] = read-out: Interleukin-8 (IL8), CXCL8 (gene 3576); experiment: BSK_CASM3C_IL8: BioMAP Diversity Plus: CASM3C Assay for Interleukin-8 (IL8) Biomarker Activity (AID 2283042); conditions: primary human coronary artery smooth muscle cells; actives raise or lower the signal;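 also: IL-8 protein level quantified by ELISA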
[18] = read-out: Human Leukocyte Antigen - DR isotype (HLADR), HLA-DRA (gene 3122); experiment: BSK_CASM3C_HLADR: BioMAP Diversity Plus: CASM3C Assay for Human Leukocyte Antigen - DR isotype (HLADR) Biomarker Activity (AID 2283043); conditions: primary human coronary artery smooth muscle cells; actives raise or lower the signal;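 also: cell-surface HLA-DR protein level quantified by ELISA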
CD69, CD69 (gene 969) = experiment: BSK_SAg_CD69: BioMAP Diversity Plus: SAg Assay for CD69 Biomarker Activity (AID 2283089); conditions: primary human HUVEC with PBMC; actives raise or lower the signal
Method in brief: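 ELISA, fluorescence read-out: CD69 on human umbilical vein endothelial cell + PBMC co-culture, 24 h post-dosing. Gain or loss of signal fitted bidirectionally against DMSO baseline.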

[19] = target: Retinoic acid receptor alpha (Homo sapiens) (UniProt P10276); experiment: ATG_DR5_RAR_CIS: Attagene CIS-FACTORIAL HepG2 Assay for human Retinoic Acid Receptor Alpha (RARE), DR5 submotif (AID 2282934); conditions: HepG2 Attagene cis-factorial RARE DR5 reporter, mRNA; actives raise or lower the signal
Chain of Retinoic acid receptor alpha (Homo sapiens) (P10276 whole entry, looked up): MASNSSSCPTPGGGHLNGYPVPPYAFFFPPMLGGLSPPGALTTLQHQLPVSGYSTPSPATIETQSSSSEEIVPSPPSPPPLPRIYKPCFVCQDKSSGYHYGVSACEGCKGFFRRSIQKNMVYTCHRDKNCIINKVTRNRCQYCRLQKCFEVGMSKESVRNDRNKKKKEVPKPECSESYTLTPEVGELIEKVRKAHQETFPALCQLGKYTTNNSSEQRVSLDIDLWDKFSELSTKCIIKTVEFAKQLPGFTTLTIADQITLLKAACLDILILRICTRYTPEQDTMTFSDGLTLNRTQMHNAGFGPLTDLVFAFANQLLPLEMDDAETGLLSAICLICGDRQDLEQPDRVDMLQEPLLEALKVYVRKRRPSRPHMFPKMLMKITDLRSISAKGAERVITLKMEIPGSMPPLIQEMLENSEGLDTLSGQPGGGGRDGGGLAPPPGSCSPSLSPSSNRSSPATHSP
Method in brief: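 Endpoint fitted in both directions relative to DMSO as negative control. It reflects DR5 cis-element reporter mRNA induction in transiently transfected HepG2 cells, measured 24 h after dosing through RT-PCR and fluorescent capillary electrophoresis.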

Measured: AC50

CC/C=C\CCCCCO
inactive: [1] | [2] | [3] | [4] | [5]

CCCc1c(OCCCCc2nn[nH]n2)ccc(C(C)=O)c1O
inactive: [1] | [3] | [4] | [5]
active: [2] 33.2 µM

COc1ccc(C(=O)c2ccccc2O)c(O)c1
active: [6] 17.3 µM and 20 µM | [8] 10 µM and 14.4 µM | [9] 23.6 µM | [12] 12.6 µM and 13.7 µM | [18] 10.9 µM and 5.66 µM
not listed: [1] | [2] | [3] | [4] | [5] | [19]
inactive: all other assays above

COC(=O)CCSCCC(=O)OC
inactive: [19] | [1] | [2] | [3] | [4]

CCC[Si](OC(C)=O)(OC(C)=O)OC(C)=O
not listed: [1] | [2] | [3] | [4] | [5] | [19]
inactive: all other assays above

CCCCCC1CCCC(=O)O1 (configuration not stated)
inactive: [19] | [1] | [3] | [4] | [5]

Cc1ccccc1S(=O)(=O)O
inactive: [19] | [2] | [5]

O=C1CCCCCCCCCCCCCC1
inactive: [19] | [1] | [2] | [3] | [4] | [5]

CCCCNC(N)=O
inactive: [19] | [1] | [2] | [3] | [5]
